Laboratory results taken from PubChem BioAssay (EPA / NIEHS).
The source holds several records for some structures; these can differ, active in one and inactive in another. The source made the active and inactive calls. The calls were made as follows: active = hit-call score of the fitted dose curve at least 0.9, where 1 is the maximum; inactive = score below 0.9.

These compounds were tested on Matrix Metallopeptidase 9 (MMP9), MMP9 (gene 4318) (assay: BSK_BE3C_MMP9: BioMAP Diversity Plus: BE3C Assay for Matrix Metallopeptidase 9 (MMP9) Biomarker Activity (AID 2284283)). Conditions: primary human bronchial epithelial cells.
Protocol: BSK_BE3C is a cell-based, multiplexed-readout assay that uses bronchial epithelial cell, a human lung primary cell, with measurements taken at 24 hours after chemical dosing in a 96-well plate.BSK_BE3C_MMP9 is an assay component measured in the BSK_BE3C assay. It measures MMP-9 antibody related to regulation of gene expression using ELISA technology.Data from the assay component BSK_BE3C_MMP9 was analyzed at the endpoint, BSK_BE3C_MMP9, in the positive analysis fitting direction relative to DMSO as the negative control and baseline of activity. Using a type of binding reporter, gain or loss-of-signal activity can be used to understand protein changes. To generalize the intended target to other relatable targets, this assay endpoint is annotated to the 'protease' intended target family, where the subfamily is 'matrix metalloproteinase'.
The levels of cell surface (or secreted, indicated by the prefix "s") biomarker endpoints were measured by ELISA. Overt cytotoxicity to cells in confluent adherent cultures (all systems other than the BT system) was assessed by measuring total protein levels using sulforhodamine B (SRB) staining in parallel cultures at the time of biomarker measurements, indicated as SRB endpoints. For proliferation assays for adherent cell types, individual cell types are cultured at sub-confluence and relative cell numbers quantified by SRB staining at time points optimized for each system (48 h: 3C and CASM3C systems; 72 h: BT and HDF3CGF systems; 96 h: SAg system). SRB was performed by staining cells with 0.1% SRB after fixation with 10% TCA and reading wells at 560 nm.Viability and proliferation of PBMC (T cells) was quantified by Alamar Blue reduction for the SAg and BT systems. For PBMC viability (referred to as PBMC Cytotoxicity within the assay endpoint names), cells were plated (75,000/well in a 96-well plate) and then chemical samples added for 1 h before addition of activators, SEB and TSST-1 (20 ng/mL final concentration each). Cells were incubated for 90 h. Then, Alamar Blue (20 uL/well) (Invitrogen, Cat DAL1100) was added for 6 h, and the plates were read with a fluorescence microplate reader at 546/580 nm (excitation/emission). For PBMC proliferation, cells were plated and activated as above but incubated for only 16 h prior to addition of Alamar Blue. Plates were read after 6 h.
With CC(O)C(F)(F)C(F)(F)F (stereo unspecified) the outcome was “inactive”. With COC(=O)C(F)(F)C(F)(F)OC(F)(C(F)(F)F)C(F)(F)OC(F)=C(F)F (stereo unspecified) the outcome was “inactive”. With O=S(=O)(F)C(F)(F)C(F)(F)C(F)(F)C(F)(F)C(F)(F)C(F)(F)C(F)(F)C(F)(F)F the outcome was “inactive”. For OCC(F)(F)OC(F)(F)C(F)(F)OC(F)(F)C(F)(F)OC(F)(F)F, the outcome was “inactive”. In the case of OCC(F)(F)OC(F)(F)C(F)(F)OC(F)(F)CO, the outcome is reported as “inactive”. In the case of O=C(O)C(F)(OC(F)(F)C(F)(F)C(F)(F)F)C(F)(F)F (stereo unspecified), the outcome is reported as “inactive” and the AC50 is reported as 1.45 µM (active). With FC(F)(F)C(F)(C(F)(F)F)C(F)(F)C(F)(F)CC1CO1 (stereo unspecified) the outcome was “inactive”. For O=C(O)C=CC(F)(C(F)(F)F)C(F)(F)F, the outcome was “inactive”. In the case of COP(=O)(CCC(=O)NCO)OC, the outcome is reported as “inactive”. For C=CC(=O)OCC(F)(F)C(F)F, the outcome was “inactive”. NC(=O)C(F)(F)C(F)(F)F was tested, and the outcome was “inactive”. For O=C(O)C(F)(F)OC(F)(F)C(F)(F)OC(F)(F)C(=O)O, the outcome was “inactive”. For OCC(F)(F)OC(F)(F)C(F)(F)OC(F)(F)C(F)(F)OC(F)(F)CO, the outcome was “inactive”. O=C(O)C(F)(F)OC(F)(F)C(F)(F)OC(F)(F)F was tested, and the outcome was “inactive”. With O=C(O)C(F)(F)C(F)(F)C(=O)O the outcome was “inactive”.
